Values without a mark were called inactive. Results filed as inconclusive are left out. Calls of active or inactive are those of the source. Unless noted, calls come from the whole dose curve; as a rule, active = well fitted curve in the direction sought with a large enough effect in the repeat runs; inconclusive = weak or mixed curves; inactive = no such curve, though single readings can be large; an effect the other way counts as inactive or inconclusive.

Test [1] can be described thus: qHTS assay to identify small molecule antagonists of the estrogen related receptor (ERR) signaling pathway from Tox21 library - cell viability counter screen (AID 1224834). Note: nearly all actives have a fitted effect of over 30% in size. The gist of the method:
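CellTiter-Fluor fluorescence measured; ERR cells; 17.5 h compound incubation at 37 C; 30 min reagent step.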

The target in test [2] is Luciferin 4-monooxygenase (Photinus pyralis) (UniProt P08659). Nature of the test: qHTS assay to identify small molecule inhibitors of firefly luciferase (AID 1224835). Note: nearly all actives have a fitted effect of over 25% in size. The gist of the method:
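Inhibition of purified Photinus luciferase is measured by luminescence. Substrate levels (D-luciferin, ATP) sit at their KM values. Each compound is tested in a concentration series.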
(In general: qHTS replaces the single test concentration by a dilution series.)

Test [3] is described as follows: qHTS assay to identify small molecule agonists of the constitutive androstane receptor (CAR) signaling pathway - cell viability counter screen (AID 1224836). Note: nearly all actives have a fitted effect of over 45% in size. The gist of the method:
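Cells were seeded and incubated 4 hrs. Compounds were added across 15 concentrations together with PK11195 at 0.75 uM final. Plates were incubated 23 hrs at 37 C. CellTiter-Fluor was added and fluorescence measured.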

A short description of test [4]: qHTS assay to identify small molecule antagonists of the constitutive androstane receptor (CAR) signaling pathway - cell viability counter screen (AID 1224837). Note: nearly all actives have a fitted effect of over 45% in size. The gist of the method:
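Using CellTiter-Fluor, viability is scored in HepG2 cells stably carrying hCAR and a 2.2kb CYP2B6 reporter after 23 hr compound exposure across 15 concentrations, with CITCO present at 50 nM.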

Test [5] can be described thus: qHTS assay to identify small molecule antagonists of the estrogen related receptor signaling pathway with the pleiotropic PPARgamma coactivator (PGC) from Tox21 10K library - cell viability counter screen (AID 1224840; active = well fitted cell-killing curve with a large enough effect in the repeat runs, not every such curve was filed as active; note: nearly all actives have a fitted effect of over 40% in size). An outline of the steps:
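Here the PGC/ERR cells serve as a cytotoxicity control: they are exposed to compounds for 17.5 hours at 37 C, and live-cell signal is quantified using CellTiter-Fluor fluorescence.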

Test [6] is described as follows: qHTS assay to identify small molecule agonists of the hypoxia (HIF-1) signaling pathway - cell viability counter screen (AID 1224844; calls by dose curve; note: nearly all actives have a fitted effect of over 50% in size). An outline of the steps:
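Multiplexed with the HRE beta-lactamase assay, this viability read used CellTiter-Glo luminescence (30 min, RT) on HRE-bla ME-180 cells treated 17 hrs with compounds in 0.5% dialyzed FBS medium.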

Test [7] can be described thus: qHTS assay to identify small molecule agonists of H2AX (AID 1224845; active = well fitted activation curve with a large enough effect in the signal ratio in the repeat runs, not every such curve was filed as active; the % refers to the signal ratio). The gist of the method:
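Phospho-H2AX Ser139 measured by HTRF (ex 320 nm; em 665 and 620 nm) after 24 hr antibody incubation. Compounds, 15 concentrations, 0.76% DMSO, were applied to CHO-K1 cells for 3hr at 37C before lysis.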

A short description of test [8]: qHTS assay to identify small molecule agonists of the hypoxia (HIF-1) signaling pathway (AID 1224846; active = well fitted activation curve with a large enough effect in the signal ratio in the repeat runs, not every such curve was filed as active; the % refers to the signal ratio). The gist of the method:
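Hypoxia-pathway activation was scored as increased beta-lactamase from an HRE-controlled reporter in ME-180 cells; plated at 2,000 cells per well with 0.5% dialyzed FBS, they were exposed 17 hrs to compounds and then given CCF4-AM.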

The nature of test [9]: qHTS assay to identify small molecule agonists of H2AX - cell viability counter screen (AID 1224847; calls by dose curve; note: top concentration of the series differs between compounds; nearly all actives have a fitted effect of over 30% in size). The gist of the method:
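Cytotoxicity counter screen in wild-type CHO-K1 cells: a 3 hr compound treatment at 37C across 15 concentrations, followed by CellTiter-Glo luminescence to gauge viable cells.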

Test [10] can be described thus: qHTS RealTime-Glo MT Cell Viability Assay in HepG2 cells - 24 hour (AID 1224867). Note: nearly all actives have a fitted effect of over 50% in size. The gist of the method:
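HepG2 suspension premixed with RealTime-Glo reagents is plated at 600 cells per well and left 5 h at 37 C/5% CO2. Compounds in DMSO then go in, and bioluminescence reflecting viable cell number is recorded over 40 h.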

Test [11] in a line: qHTS RealTime-Glo MT Cell Viability Assay in HEK293 cells - 32 hour (AID 1224868). Note: top concentration of the series differs between compounds; nearly all actives have a fitted effect of over 50% in size. An outline of the steps: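 Reads taken at 0, 8, 16, 24, 32 and 40 h from the same wells. HEK293 cells (600/well) carried RealTime-Glo reagents from seeding, with compound added after a 5 h settle at 37 C.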
Test [12] can be described thus: A CellTox Green Cytotoxicity Assay to monitor cytotoxicity in HEK293 cells - 0 hour (AID 1224869). Note: nearly all actives have a fitted effect of over 50% in size. An outline of the steps: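 Seeding of HEK293 cells together with cytotoxicity dye preceded a 5 h incubation at 37 C/5% CO2. Test compounds in DMSO were then added and fluorescence monitored across 40 h.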
The nature of test [13]: qHTS RealTime-Glo MT Cell Viability Assay in HepG2 cells - 40 hour (AID 1224870). Note: nearly all actives have a fitted effect of over 50% in size. The gist of the method: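 Real-time viability: cells seeded at 600 per well together with NanoLuc and cell-permeant prosubstrate, compounds added after 5 h incubation. Luminescence tracked at 0, 8, 16, 24, 32 and 40 h of exposure.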
Test [14] addresses Nuclear receptor subfamily 1 group I member 3 (Homo sapiens) (UniProt Q14994). Description: qHTS assay to identify small molecule antagonists of the constitutive androstane receptor (CAR) signaling pathway (AID 1224838).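 Note: HepG2 cells stably expressing hCAR with CYP2B6 luciferase reporter stimulated by CITCO; nearly all actives have a fitted effect of over 40% in size.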 The gist of the method: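 Reporter luminescence was quantified after 24 h exposure of hCAR/CYP2B6-2.2kb double-stable HepG2 cells to compounds at 15 concentrations in the presence of 50 nM CITCO final.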

For test [15] the target is unchanged. Nature of the test: qHTS assay to identify small molecule agonists of the constitutive androstane receptor (CAR) signaling pathway (AID 1224839).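 For activation: HepG2 cells stably carrying human CAR and a CYP2B6 luciferase reporter.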 Note: nearly all actives have a fitted effect of over 15% in size. Note: potency is the fitted concentration of half-maximal effect. An outline of the steps: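 Cells were plated and incubated 4 hrs, then dosed with compounds at 15 concentrations. PK11195 was added to 0.75 uM final. After 24 hrs at 37 C, luciferase luminescence was measured.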
Test [16] is described as follows: qHTS assay to identify small molecule antagonists of the estrogen related receptor signaling pathway with the pleiotropic PPARgamma coactivator (PGC) from Tox21 10K library (AID 1224841; call rule not given here; note: potency is the fitted concentration of half-maximal effect). An outline of the steps:
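Each well held 2,000 PGC/ERR cells, pre-incubated six hours (37 C, 5% CO2). Test substances in DMSO were added by pin tool and left for 18 h at 37 C before luciferase detection by One-Glo.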

Test [17] is described as follows: qHTS assay to identify small molecule agonists of the estrogen related receptor signaling pathway with the pleiotropic PPARgamma coactivator (PGC) from Tox21 10K library (AID 1224842). Note: nearly all actives have a fitted effect of over 15% in size. The gist of the method:
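Luminescence from One-Glo (30 min, room temperature) measured after PGC/ERR cells had 18 h at 37 C with pinned compound (23 nL in DMSO). Cells had been seeded at 2,000 per well and pre-incubated 6 h.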

The target in test [18] is Thyrotropin receptor (Homo sapiens) (UniProt P16473). Description: qHTS assay to identify small molecule agonists of the thyroid stimulating hormone receptor (TSHR) signaling pathway (AID 1224843; calls by dose curve; note: nearly all actives have a fitted effect of over 45% in size). An outline of the steps: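 HEK293 cells stably bearing the thyrotropin receptor were plated at 800 cells/well and challenged with compound (30 min, RT). Accumulated cAMP was quantified via cAMP-d2 competing for cryptate-tagged antibody.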
Thyrotropin receptor (Homo sapiens), sequence (P16473 whole entry, looked up): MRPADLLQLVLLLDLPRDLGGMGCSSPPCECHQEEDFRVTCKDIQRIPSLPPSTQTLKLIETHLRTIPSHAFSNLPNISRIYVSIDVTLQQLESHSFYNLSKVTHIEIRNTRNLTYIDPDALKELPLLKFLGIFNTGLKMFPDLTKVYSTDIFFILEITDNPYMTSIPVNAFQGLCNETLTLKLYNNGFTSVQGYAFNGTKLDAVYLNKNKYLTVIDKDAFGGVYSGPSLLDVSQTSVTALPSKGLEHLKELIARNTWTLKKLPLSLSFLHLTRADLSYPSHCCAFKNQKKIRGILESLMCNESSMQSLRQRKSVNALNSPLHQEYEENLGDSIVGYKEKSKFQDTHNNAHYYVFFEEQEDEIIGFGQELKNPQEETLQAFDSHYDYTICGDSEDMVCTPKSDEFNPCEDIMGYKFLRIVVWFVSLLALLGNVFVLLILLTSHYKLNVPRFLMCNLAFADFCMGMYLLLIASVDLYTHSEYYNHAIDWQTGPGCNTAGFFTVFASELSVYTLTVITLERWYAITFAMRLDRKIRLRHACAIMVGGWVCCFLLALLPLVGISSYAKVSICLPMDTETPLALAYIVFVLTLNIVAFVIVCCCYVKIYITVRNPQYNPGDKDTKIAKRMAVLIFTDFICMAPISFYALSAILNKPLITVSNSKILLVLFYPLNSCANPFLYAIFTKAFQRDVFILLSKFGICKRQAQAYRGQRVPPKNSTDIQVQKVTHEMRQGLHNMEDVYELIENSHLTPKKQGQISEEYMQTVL

A short description of test [19]: qHTS assay to identify small molecule antagonists of the estrogen related receptor (ERR) signaling pathway from Tox21 library (AID 1224848). Note: nearly all actives have a fitted effect of over 50% in size. An outline of the steps:
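Reading was by luminescence 30 min after ONE-Glo addition. Before that, ERR cells at 2,000 per well had rested 6 h at 37 C/5% CO2 and then received pin-tooled compounds in DMSO for 18 h at 37 C.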

Test [20] is described as follows: qHTS assay to identify small molecule agonists of the estrogen related receptor (ERR) signaling pathway from Tox21 library (AID 1224849; calls by dose curve; note: nearly all actives have a fitted effect of over 15% in size). The conditions noted are these: ERR reporter cell line, ONE-Glo luciferase, 18 h; at 92.4 µM (top of the series) unless noted. An outline of the steps:
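Six hours post-seeding at 37 C/5% CO2, ERR cells receive DMSO-solubilised compounds; after 18 h at 37 C, ONE-Glo reagent is applied and luminescence recorded.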
% is set by controls: 0 for no effect and ±100 for the full control effect.

Luciferin 4-monooxygenase (Photinus pyralis), sequence (P08659 whole entry, looked up): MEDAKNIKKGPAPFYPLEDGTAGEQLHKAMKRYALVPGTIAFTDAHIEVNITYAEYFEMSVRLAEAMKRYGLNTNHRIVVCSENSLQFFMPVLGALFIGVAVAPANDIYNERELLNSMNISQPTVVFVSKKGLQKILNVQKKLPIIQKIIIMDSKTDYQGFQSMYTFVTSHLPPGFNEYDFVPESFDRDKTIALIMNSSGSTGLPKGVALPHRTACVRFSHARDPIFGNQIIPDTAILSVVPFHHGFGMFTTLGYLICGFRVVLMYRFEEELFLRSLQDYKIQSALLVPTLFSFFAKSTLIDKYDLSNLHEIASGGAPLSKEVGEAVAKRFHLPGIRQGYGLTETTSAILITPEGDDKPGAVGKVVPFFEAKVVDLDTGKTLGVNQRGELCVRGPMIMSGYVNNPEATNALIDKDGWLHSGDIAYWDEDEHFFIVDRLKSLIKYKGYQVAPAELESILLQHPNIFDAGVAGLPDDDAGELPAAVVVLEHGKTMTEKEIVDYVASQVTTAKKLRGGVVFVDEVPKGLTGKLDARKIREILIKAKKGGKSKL
Nuclear receptor subfamily 1 group I member 3 (Homo sapiens), sequence (Q14994 whole entry, looked up): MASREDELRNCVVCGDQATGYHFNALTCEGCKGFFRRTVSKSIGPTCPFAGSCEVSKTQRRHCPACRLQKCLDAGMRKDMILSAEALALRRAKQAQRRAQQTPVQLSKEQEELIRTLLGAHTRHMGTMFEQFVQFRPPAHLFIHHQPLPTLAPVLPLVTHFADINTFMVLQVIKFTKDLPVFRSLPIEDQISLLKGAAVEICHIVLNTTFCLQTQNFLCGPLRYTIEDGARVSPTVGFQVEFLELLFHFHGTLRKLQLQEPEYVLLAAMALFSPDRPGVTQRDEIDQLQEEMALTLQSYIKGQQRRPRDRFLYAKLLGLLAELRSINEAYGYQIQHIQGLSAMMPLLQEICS

Take `CC/C=C\CCOC(=O)C(C)C`: the Potency result in [1], in test [2], in test [3], in [4], in test [5] and in test [6] was “inactive” throughout. Also, the Potency result in test [7], in test [9], in test [10], in [11], in [12] and in [13] was “inactive” in each case. Further, the compound was classed as inactive in test [8].

Take `CC1(C)C(=O)N(Cl)C(=O)N1Br`: the Potency result in test [1], in test [3], in test [4], in test [14], in [15] and in test [5] was “inactive” in each case. The Potency result in [6], in test [7], in test [9], in [10], in test [11] and in [12] was “inactive” throughout. Also, in test [13], the Potency result was “inactive”. The compound was called inactive in test [8].

In the case of `NC/C=C/C(=O)O`, the Potency result in [2], in test [3], in [4], in test [14], in [15] and in test [5] was “inactive” in each case. Besides, the Potency result in [16], in test [17], in [18], in [6], in [7] and in test [9] was “inactive” each time. Further, the Potency entry in [19], in test [11], in [12] and in [13] was “inactive” throughout. In addition, in test [20], the activity change, positive = activation is 6.36% [at 42.5 µM].

Turning to `Cc1cc(NS(=O)(=O)c2ccc(N)cc2)nc(C)n1`, the Potency result in test [1], in test [4], in test [14], in test [5], in test [18] and in test [6] was “inactive” throughout. Further, the Potency entry in [7], in test [9], in [10], in test [11], in [12] and in test [13] was “inactive” throughout. The Potency in test [15] was 11.9 µM (active). For the same compound, the outcome in test [8] was inactive.

Turning to `O=C(O)c1ccccc1Nc1cc(Cl)ccc1C(=O)O`, the activity change, negative = inhibition in test [2] is -7.25% [at 23.6 µM]. In addition, the figures for the viability change, negative = cytotoxic in test [3] and in [5] were -10% [at 19 µM] and -4.89% [at 19 µM], respectively. For the same compound, the activity change, negative = cytotoxicity in test [4] is -10.7% [at 19 µM]; in test [6], 5.17% [at 15.8 µM]; in [9], 9.56% [at 31.6 µM]; in [10] it was -0.715% [at 15.8 µM]. Also, the values for the activity, negative = inhibition in test [14], in test [16] and in test [19] were -20% [at 19 µM], 1.12% [at 19 µM] and -10.4% [at 19 µM], respectively. Besides, the activation in test [15] was -3.13% [at 19 µM]; in test [17], 0.171% [at 19 µM]; in test [18], -5.91% [at 19 µM]; in test [8] it was -1.19% [at 15.8 µM]. Also, in test [7], the activation (H2AX phosphorylation) is 5.25% [at 31.6 µM]. The activity change, positive = activation in [20] is -5.59% [at 19 µM]. The activity change, negative = cytotoxic in test [11] is 3.41% [at 15.8 µM]; in test [13], -5.11% [at 15.8 µM]. The cytotoxicity in [12] is 1.27% [at 15.8 µM].

Turning to `OCc1c2ccccc2cc2ccccc12`, the Potency entry in test [1], in [3], in [4], in test [14], in test [5] and in test [17] was “inactive” each time. The Potency entry in test [6], in [9], in [10], in test [12] and in test [13] was “inactive” each time. For the same compound, in test [16], the Potency is 68.8 µM (active). Also, the compound was classed as inactive in test [8]. Moreover, the activity change, positive = activation in [20] is -18.3%.

Take `O=C(O)C(=O)Cc1c[nH]c2ccccc12`: the Potency result in test [1], in [3], in [4], in [14], in [5] and in test [6] was “inactive” each time. The Potency result in test [7], in test [9], in test [10], in test [11], in [12] and in test [13] was “inactive” in each case. The Potency in [15] was 30.6 µM (active). For the same compound, in test [8], the outcome was inactive.

Regarding `CC/C=C\CCOC(=O)CCCCC`, the Potency entry in test [2], in test [3], in test [4], in test [14], in [15] and in [5] was “inactive” each time. For the same compound, the Potency result in test [16], in test [17], in test [18], in test [6], in test [7] and in test [9] was “inactive” throughout. The Potency result in test [19], in [10], in [11] and in test [13] was “inactive” in each case. The compound was called inactive in test [8]. Besides, the activity change, positive = activation in test [20] was 5.28%.

In the case of `CC(C)NCC(O)COc1ccc(CCOCC2CC2)cc1` (stereo unspecified), the Potency entry in test [1], in test [3], in [4], in [14], in test [15] and in test [5] was “inactive” in each case. Besides, the Potency result in test [6], in test [7], in test [9], in test [10], in test [11] and in test [12] was “inactive” throughout. Also, the Potency entry in [13] was “inactive”.

These data come from PubChem BioAssay (Tox21).
